Assay results published in PubChem BioAssay (EPA / NIEHS).
Records with an inconclusive call do not appear. The source made the active and inactive calls. The calls were made as follows, unless noted: active = hit-call score of the fitted dose curve at least 0.9, where 1 is the maximum; inactive = score below 0.9.

Experiments:
[1] = ACEA_ER_80hr: ACEA Biosciences xCELLigence Real-Time Cell Analysis on Estrogen Receptor Agonism for Proliferation (AID 2282667; active = hit-call score of the fitted dose curve at least 0.9, where 1 is the maximum); settings: T47D proliferation, impedance (xCELLigence), 80 h
How it was run: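 T-47D cells monitored by electrical impedance (xCELLigence) with compound present throughout; 80 h timepoint, positive-direction fitting versus DMSO. Eight-point 1:4 dilutions from 100 uM final, duplicate plates.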

[2] = ATG_CRE_CIS: Attagene CIS-FACTORIAL HepG2 Assay for human cAMP Responsive Element (CRE) binding protein 3 (AID 2282926); settings: HepG2 CRE cis-reporter, Attagene multiplexed mRNA; actives raise or lower the signal
How it was run: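 Induced reporter mRNA from a CRE cis element, measured in HepG2 among many multiplexed units at 24 h. Detection used RT-PCR plus capillary electrophoresis of fluorescent fragments; DMSO served as negative control.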

[3] = biological target: CCAAT/enhancer-binding protein beta (Homo sapiens) (UniProt P17676); test: ATG_C_EBP_CIS: Attagene CIS-FACTORIAL HepG2 Assay for human CCAAT/Enhancer Binding Protein (C/EBP) beta (AID 2282927); settings: HepG2 Attagene cis-factorial transcription factor reporter; actives raise or lower the signal
How it was run: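 Changes in reporter mRNA, rather than exogenous chimeric receptor activity, reflect native C/EBP signalling in transfected HepG2 cells dosed for 24 h; transcripts are detected by RT-PCR and capillary electrophoresis.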

[4] = ATG_CMV_CIS: Attagene CIS-FACTORIAL HepG2 Assay for human CMV (Internal Marker) (AID 2282928); settings: HepG2 CMV promoter reporter, transcription factor profiling; actives raise or lower the signal;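 also: endpoint acts as a background internal control marker rather than a target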
How it was run: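 Reporter transcripts from transfected HepG2 cells are isolated after 24 h of chemical dosing, reverse-transcribed and amplified. Fragments labeled with 6-FAM are cut with HpaI and quantified by capillary electrophoresis; DMSO defines baseline.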

[5] = ATG_DR4_LXR_CIS: Attagene CIS-FACTORIAL HepG2 Assay for human Liver X Receptor (LXR), DR4 submotif (AID 2282929); settings: HepG2 Attagene DR4 cis-reporter, mRNA transcription; actives raise or lower the signal
How it was run: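 Total RNA from 24 h-treated, MRTU-transfected HepG2 cells underwent reverse transcription, PCR, fluorescent primer extension and restriction digestion before capillary electrophoresis. Both increases and decreases in reporter signal were fitted against DMSO.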

[6] = ATG_AP_1_CIS: Attagene CIS-FACTORIAL HepG2 Assay for human Activator Protein 1 (AP-1) (AID 2282931); settings: HepG2 Attagene cis-factorial AP-1 reporter mRNA; actives raise or lower the signal
How it was run: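 HepG2, transient cis-reporter transfection; 24 h; readout RT-PCR/CE fluorescence; DMSO baseline, gain and loss fitted.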

[7] = ATG_AP_2_CIS: Attagene CIS-FACTORIAL HepG2 Assay for human Activator Protein 2 (AP-2) (AID 2282932); settings: HepG2 AP-2 cis-reporter, Attagene transcription factor profiling; actives raise or lower the signal
How it was run: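 Endogenous transcription factor activity is reported through transfected multiplex reporter constructs in HepG2, after 24 h of compound exposure. Transcripts were quantified by RT-PCR and capillary electrophoresis of fluorescent fragments. Bidirectional fit against DMSO.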

[8] = ATG_BRE_CIS: Attagene CIS-FACTORIAL HepG2 Assay for human Bone Morphogenetic Protein (BMP) Response Element (BRE) (AID 2282933); settings: HepG2 BMP response element reporter, Attagene transcription factor profiling; actives raise or lower the signal
How it was run: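 Fluorescence-labelled reporter cDNA fragments, separated by capillary electrophoresis, gave the signal for this component of a 52-readout multiplex. HepG2 cells were transfected, exposed to chemicals for 24 h, and compared with DMSO using bidirectional fitting.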

[9] = biological target: Transcription factor E2F1 (Homo sapiens) (UniProt Q01094); test: ATG_E2F_CIS: Attagene CIS-FACTORIAL HepG2 Assay for human E2F Transcription Factor 1 (AID 2282935); settings: HepG2 Attagene cis-reporter, E2F reporter RNA transcripts; actives raise or lower the signal
How it was run: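 Gain or loss of reporter transcript, fitted against DMSO, reflects E2F1-driven transcription. Transiently transfected HepG2 dosed 24 h before RNA isolation. Quantified by fluorescent RT-PCR products separated by capillary electrophoresis.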

[10] = ATG_E_Box_CIS: Attagene CIS-FACTORIAL HepG2 Assay for human Enhancer Box (E-box) (AID 2282936); settings: HepG2 E-box cis-reporter transcription, actives raise or lower the signal
How it was run: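 E-box-driven reporter transcripts measured in transiently transfected HepG2 after 24 h exposure: RNA reverse-transcribed, PCR-amplified, fluorescently labelled, digested and resolved by capillary electrophoresis. Gain or loss relative to DMSO.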

[11] = ATG_M_61_CIS: Attagene CIS-FACTORIAL HepG2 Assay for M61 Transcription Factor (Internal Marker) (AID 2282937); settings: HepG2 Attagene CIS-FACTORIAL M61 internal marker reporter; actives raise or lower the signal
How it was run: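 Transfect HepG2 with MRTUs; dose 24 h; isolate RNA; reverse-transcribe with DNase I treatment; PCR-amplify, FAM-label and cut with HpaI for 2 h at 37 C; resolve by CE. Bidirectional fitting against DMSO.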

[12] = ATG_EGR_CIS: Attagene CIS-FACTORIAL HepG2 Assay for human Early Growth Response 1 (EGR1) (AID 2282938); settings: HepG2 Attagene CIS-FACTORIAL EGR reporter mRNA; actives raise or lower the signal
How it was run: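 After a 24 h treatment of transiently transfected HepG2 cells, total RNA was reverse-transcribed and reporter sequences PCR-amplified, labelled and run on capillary electrophoresis. Reporters sit under cis-regulatory promoters sensing endogenous factors.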

[13] = ATG_M_19_CIS: Attagene CIS-FACTORIAL HepG2 Assay for M19 Transcription Factor (Internal Marker) (AID 2282939); settings: HepG2 Attagene CIS-FACTORIAL M19 internal marker reporter; actives raise or lower the signal
How it was run: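 HepG2, MRTU transient transfection, 24 h dosing. Total RNA → RT-PCR → 6-FAM primer extension → HpaI digest → CE fluorescence. Bidirectional curve fit, DMSO negative control.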

[14] = ATG_ERE_CIS: Attagene CIS-FACTORIAL HepG2 Assay for Estrogen Response Element (ERE) (AID 2282940); settings: HepG2 ERE cis-reporter, Attagene RNA transcript; actives raise or lower the signal
How it was run: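 After a 24 h chemical treatment, RNA from reporter-transfected HepG2 cells is reverse-transcribed, PCR-amplified and fluorescently labelled. Fragments separated by capillary electrophoresis give reporter signal; DMSO serves as negative control.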

[15] = ATG_Ets_CIS: Attagene CIS-FACTORIAL HepG2 Assay for human Erythroblast Transformation Specific (ETS) (AID 2282941); settings: HepG2 ETS cis-reporter transcription, actives raise or lower the signal
How it was run: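 Bidirectional fit versus DMSO of reporter mRNA signal, detected by RT-PCR and capillary electrophoresis in HepG2 cells transiently transfected with cis-element reporters and dosed 24 h.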

[16] = biological target: Hepatocyte nuclear factor 3-beta (Homo sapiens) (UniProt Q9Y261); test: ATG_FoxA2_CIS: Attagene CIS-FACTORIAL HepG2 Assay for human Forkhead box A2 (FOXA2) (AID 2282942); settings: HepG2 cis-reporter transcription factor activity, 24 h; actives raise or lower the signal
How it was run: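 24 h dosing of HepG2 bearing cis-reporter constructs; mRNA readout by RT-PCR/CE fluorescence; bidirectional fit, DMSO baseline.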

[17] = ATG_FoxO_CIS: Attagene CIS-FACTORIAL HepG2 Assay for human Forkhead box O (FoxO) (AID 2282943); settings: HepG2 Attagene cis-reporter, FoxO element, mRNA; actives raise or lower the signal
How it was run: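 Human hepatoma HepG2 cells carry transiently introduced reporter transcription units controlled by cis promoter elements. Chemical treatment lasted 24 h, and mRNA signal was compared with DMSO.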

[18] = ATG_GATA_CIS: Attagene CIS-FACTORIAL HepG2 Assay for human GATA Binding Protein (AID 2282944); settings: HepG2 GATA cis-element reporter, Attagene multiplex mRNA; actives raise or lower the signal
How it was run: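 Cells: HepG2, transiently transfected with cis-regulated reporter transcription units. Exposure: 24 h. Detection: RT-PCR plus capillary electrophoresis of FAM-labeled fragments. Analysis: bidirectional, DMSO as baseline.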

[19] = biological target: Aryl hydrocarbon receptor (Homo sapiens) (UniProt P35869); test: ATG_Ahr_CIS: Attagene CIS-FACTORIAL HepG2 Assay for human Aryl Hydrocarbon Receptor (Ahr) (AID 2282930); settings: HepG2 AhR cis-factorial reporter transcription; actives raise or lower the signal
How it was run: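 HepG2, transient MRTU (cis) transfection, 24 h exposure. RNA → cDNA → PCR → 6-FAM primer extension → HpaI 2 h 37 C → CE. Fit: bidirectional, DMSO baseline.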

[20] = biological target: Retinoic acid receptor alpha (Homo sapiens) (UniProt P10276); test: ATG_DR5_RAR_CIS: Attagene CIS-FACTORIAL HepG2 Assay for human Retinoic Acid Receptor Alpha (RARE), DR5 submotif (AID 2282934); settings: HepG2 Attagene cis-factorial RARE DR5 reporter, mRNA; actives raise or lower the signal;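 as to AC50: reporter responds to endogenous RAR alpha beta and gamma in HepG2 not RARA alone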
How it was run: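 HepG2, transient cis-reporter transfection, 24 h exposure. mRNA readout: RT-PCR, FAM label, HpaI cut, capillary electrophoresis. DMSO baseline, gain/loss fitting.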

Measured: AC50

Sequence of CCAAT/enhancer-binding protein beta (Homo sapiens) (P17676 whole entry, looked up): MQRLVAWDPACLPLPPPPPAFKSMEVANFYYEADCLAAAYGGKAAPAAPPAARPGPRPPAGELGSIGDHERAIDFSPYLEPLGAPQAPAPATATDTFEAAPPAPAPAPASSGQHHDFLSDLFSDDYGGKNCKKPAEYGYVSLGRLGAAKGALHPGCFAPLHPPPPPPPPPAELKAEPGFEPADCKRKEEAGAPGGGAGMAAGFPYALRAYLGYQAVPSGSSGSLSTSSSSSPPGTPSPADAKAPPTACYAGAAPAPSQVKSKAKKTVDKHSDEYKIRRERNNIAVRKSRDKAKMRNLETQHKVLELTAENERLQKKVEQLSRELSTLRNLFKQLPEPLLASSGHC
Sequence of Hepatocyte nuclear factor 3-beta (Homo sapiens) (Q9Y261 whole entry, looked up): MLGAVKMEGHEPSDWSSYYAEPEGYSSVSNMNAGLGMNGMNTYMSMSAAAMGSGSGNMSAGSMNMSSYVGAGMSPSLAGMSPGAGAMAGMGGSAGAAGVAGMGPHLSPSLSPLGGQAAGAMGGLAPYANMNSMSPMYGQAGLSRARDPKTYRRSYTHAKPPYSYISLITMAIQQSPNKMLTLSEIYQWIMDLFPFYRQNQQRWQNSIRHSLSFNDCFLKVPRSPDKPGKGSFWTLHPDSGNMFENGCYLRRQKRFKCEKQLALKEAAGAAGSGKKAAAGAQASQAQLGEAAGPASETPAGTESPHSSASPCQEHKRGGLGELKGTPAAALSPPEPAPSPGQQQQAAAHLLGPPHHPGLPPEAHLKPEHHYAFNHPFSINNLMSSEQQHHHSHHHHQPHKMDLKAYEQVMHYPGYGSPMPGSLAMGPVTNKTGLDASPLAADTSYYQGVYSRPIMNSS
Sequence of Aryl hydrocarbon receptor (Homo sapiens) (P35869 whole entry, looked up): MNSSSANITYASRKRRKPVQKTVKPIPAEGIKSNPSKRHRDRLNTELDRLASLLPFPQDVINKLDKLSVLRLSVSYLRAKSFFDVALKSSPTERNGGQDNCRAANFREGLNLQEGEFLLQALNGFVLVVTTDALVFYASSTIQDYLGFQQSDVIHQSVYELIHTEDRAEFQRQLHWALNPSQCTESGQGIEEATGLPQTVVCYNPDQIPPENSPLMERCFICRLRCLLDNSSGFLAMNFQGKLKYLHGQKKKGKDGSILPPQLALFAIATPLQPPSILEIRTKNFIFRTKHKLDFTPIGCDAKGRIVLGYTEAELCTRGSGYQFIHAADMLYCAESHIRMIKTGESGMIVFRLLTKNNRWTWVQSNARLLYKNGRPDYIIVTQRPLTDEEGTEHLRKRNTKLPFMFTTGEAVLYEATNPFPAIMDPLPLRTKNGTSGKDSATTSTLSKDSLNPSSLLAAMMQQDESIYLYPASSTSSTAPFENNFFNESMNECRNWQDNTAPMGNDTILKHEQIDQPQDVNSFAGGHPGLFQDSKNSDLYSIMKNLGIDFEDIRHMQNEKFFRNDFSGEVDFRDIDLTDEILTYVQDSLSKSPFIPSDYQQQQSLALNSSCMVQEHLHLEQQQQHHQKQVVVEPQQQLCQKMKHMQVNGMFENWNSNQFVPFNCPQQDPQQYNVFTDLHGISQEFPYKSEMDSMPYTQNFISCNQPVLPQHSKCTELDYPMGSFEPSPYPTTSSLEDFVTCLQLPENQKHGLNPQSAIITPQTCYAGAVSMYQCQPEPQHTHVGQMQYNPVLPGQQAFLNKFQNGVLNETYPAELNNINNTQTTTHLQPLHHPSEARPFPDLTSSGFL
Sequence of Transcription factor E2F1 (Homo sapiens) (Q01094 whole entry, looked up): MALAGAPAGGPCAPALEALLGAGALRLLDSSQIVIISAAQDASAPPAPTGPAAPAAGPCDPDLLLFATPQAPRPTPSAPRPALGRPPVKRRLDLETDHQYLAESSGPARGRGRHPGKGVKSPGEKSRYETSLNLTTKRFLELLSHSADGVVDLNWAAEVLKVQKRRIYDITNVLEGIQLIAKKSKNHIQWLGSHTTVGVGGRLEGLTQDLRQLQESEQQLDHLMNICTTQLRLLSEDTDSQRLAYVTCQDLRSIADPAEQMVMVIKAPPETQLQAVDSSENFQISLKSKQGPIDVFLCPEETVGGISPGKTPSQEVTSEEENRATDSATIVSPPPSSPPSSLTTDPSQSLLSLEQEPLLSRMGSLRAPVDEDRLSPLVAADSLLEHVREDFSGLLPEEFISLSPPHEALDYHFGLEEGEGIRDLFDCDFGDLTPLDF
Sequence of Retinoic acid receptor alpha (Homo sapiens) (P10276 whole entry, looked up): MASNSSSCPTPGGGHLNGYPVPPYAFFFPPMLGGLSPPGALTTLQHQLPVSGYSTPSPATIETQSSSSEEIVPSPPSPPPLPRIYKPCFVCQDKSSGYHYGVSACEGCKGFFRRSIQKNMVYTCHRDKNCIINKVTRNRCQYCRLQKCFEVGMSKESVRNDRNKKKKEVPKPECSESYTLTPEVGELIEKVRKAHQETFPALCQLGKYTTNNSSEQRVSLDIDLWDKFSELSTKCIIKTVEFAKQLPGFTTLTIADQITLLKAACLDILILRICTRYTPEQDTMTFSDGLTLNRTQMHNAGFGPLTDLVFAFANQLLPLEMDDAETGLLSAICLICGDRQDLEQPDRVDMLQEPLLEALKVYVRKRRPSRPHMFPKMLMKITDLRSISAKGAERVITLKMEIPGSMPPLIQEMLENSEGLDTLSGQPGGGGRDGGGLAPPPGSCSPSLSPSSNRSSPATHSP

CN1CN(C)CN(C)C1
active: [5] 135 µM
not listed: [19] | [20]
inactive: all other assays above

C#CC(O)CCC (stereo unspecified)
not listed: [5] | [10]
inactive: all other assays above

O=S(=O)(O)c1ccc(Cl)cc1
not listed: [4] | [5] | [19]
inactive: all other assays above

Nc1cc([N+](=O)[O-])cc(Cl)c1O
not listed: [4] | [17] | [20]
inactive: all other assays above

CC(C)C(=O)OCc1ccccc1
not listed: [4] | [16] | [20]
inactive: all other assays above

CCN(CC)c1ccc2c(c1)Oc1cc(N(CC)CC)ccc1C21OC(=O)c2ccccc21
active: [19] 7.41 µM
not listed: [4] | [20]
inactive: all other assays above

CC(C)CCCC(C)CCO (stereo unspecified)
not listed: [4] | [17]
inactive: all other assays above

C=C(C)C(=O)OCC(F)(F)C(F)(F)C(F)(F)C(F)F
not listed: [4] | [5] | [10] | [19]
inactive: all other assays above

FC(F)(F)C(F)(F)C(F)(F)C(F)(F)C(F)(F)C(F)(F)C(F)(F)CCI
not listed: [4] | [5] | [10] | [17] | [19]
inactive: all other assays above

OCC(F)(F)C(F)(F)C(F)(F)CO
not listed: [4]
inactive: all other assays above

CO[Si](C)(CCC(F)(F)C(F)(F)C(F)(F)C(F)(F)C(F)(F)C(F)(F)F)OC
not listed: [4]
inactive: all other assays above

CCCCOC(=O)C(C)O (stereo unspecified)
not listed: [4] | [17]
inactive: all other assays above

O=C(O)C(F)(F)OC(F)(F)C(F)(F)OC(F)(F)C(F)(F)OC(F)(F)F
active: [1] 13.2 µM | [6] 66.5 µM
not listed: [4] | [19]
inactive: all other assays above

O=C(F)C1(F)C(F)(F)C(F)(F)C(F)(F)C(F)(F)C1(F)F
not listed: [4] | [10]
inactive: all other assays above

CO[Si](CCCOCC1CO1)(OC)OC (stereo unspecified)
not listed: [5] | [10] | [19] | [20]
inactive: all other assays above

Oc1ccc(C2(c3ccc(O)c(C4CCCCC4)c3)CCCCC2)cc1C1CCCCC1
active: [5] 2.73 µM | [6] 33.4 µM | [20] 8.25 µM | [12] 8.92 µM | [13] 8.87 µM | [15] 16.5 µM | [16] 60.1 µM | [18] 8.81 µM
not listed: [4]
inactive: all other assays above
